# Data as given in PubChem BioAssay (NCATS).
# Inconclusive results are not listed. Where a call stands in place of a potency, no number is given. The source made the active and inactive calls. Calls follow the shape of the dose curve; as a rule, active = well fitted curve in the direction sought with a large enough effect; inconclusive = small, poorly fitted or top-dose-only effect, or another doubt; inactive = no such curve, though single readings can be large; an effect the other way counts as inactive or inconclusive.
# Tests used:
# [1] = qHTS of pediatric cancer cell lines to identify multiple opportunities for drug repurposing: Primary screen for SK-N-SH cells (AID 1347098);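 also: DMSO served as neutral control and bortezomib at 2.3 µM as positive control; nearly all actives have a fitted effect of over 65% in size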
# In short: (§1)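 Cells (500-1,000/well) rested 5 h, then received compounds for 48 h; metabolically active cells were measured by CellTiter-Glo luminescence. Final concentrations spanned up to 46 µM (MIPE, 11-point) or 0.59 nM-46 µM (NPC, 8-point) in primary screens, 11-point in follow-ups.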
# [2] = qHTS of pediatric cancer cell lines to identify multiple opportunities for drug repurposing: Primary screen for NB1643 cells (AID 1347099); also: nearly all actives have a fitted effect of over 50% in size
# In short: (§2)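 500-1,000 cells/well; 5 h pre-incubation 37 °C/5% CO2; compound pinned; 48 h; CellTiter-Glo, 15 min RT; luminescence. MIPE 11-pt from 0.78 nM, NPC 8-pt from 0.59 nM final. Bortezomib 2.3 µM final as positive control.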
# [3] = qHTS of pediatric cancer cell lines to identify multiple opportunities for drug repurposing: Primary screen for LAN-5 cells (AID 1347100); also: potency is read from the fitted curve at half-maximal effect
# In short: as §1
# [4] = qHTS of pediatric cancer cell lines to identify multiple opportunities for drug repurposing: Primary screen for BT-12 cells (AID 1347101); also: nearly all actives have a fitted effect of over 25% in size
# In short: as §1
# [5] = qHTS of pediatric cancer cell lines to identify multiple opportunities for drug repurposing: Primary screen for Rh18 cells (AID 1347102); also: nearly all actives have a fitted effect of over 65% in size
# In short: as §1
# [6] = qHTS of pediatric cancer cell lines to identify multiple opportunities for drug repurposing: Primary screen for OHS-50 cells (AID 1347103); also: nearly all actives have a fitted effect of over 40% in size
# In short: as §1
# [7] = qHTS of pediatric cancer cell lines to identify multiple opportunities for drug repurposing: Primary screen for RD cells (AID 1347104); also: nearly all actives have a fitted effect of over 55% in size
# In short: as §2
# [8] = qHTS of pediatric cancer cell lines to identify multiple opportunities for drug repurposing: Primary screen for MG 63 (6-TG R) cells (AID 1347105); also: nearly all actives have a fitted effect of over 50% in size
# In short: as §2
# [9] = qHTS of pediatric cancer cell lines to identify multiple opportunities for drug repurposing: Primary screen for control Hh wild type fibroblast cells (AID 1347106);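 also: series mostly up to about 46 µM; a drop in luminescence marks cytotoxicity and a rise apparent proliferation; nearly all actives have a fitted effect of over 55% in size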
# In short: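 Viability after 48 h compound treatment at 37C, 500-1,000 cells/well, read as ATP luminescence with CellTiter-Glo. Primary screens used 11-point (MIPE, 0.78 nM-46 µM) or 8-point (NPC, 0.59 nM-46 µM) final concentrations; follow-up screens used 11-point dilutions.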
# [10] = qHTS of pediatric cancer cell lines to identify multiple opportunities for drug repurposing: Primary screen for Rh30 cells (AID 1347107); also: series mostly up to about 46 µM; nearly all actives have a fitted effect of over 75% in size
# In short: as §1
# [11] = qHTS of pediatric cancer cell lines to identify multiple opportunities for drug repurposing: Primary screen for Rh41 cells (AID 1347108);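 also: series mostly up to about 46 µM; luminescence drop marks cytotoxic hits; nearly all actives have a fitted effect of over 70% in size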
# In short: as §2
Compound,Potency [1],Potency [2],Potency [3],Potency [4],Potency [5],Potency [6],Potency [7],Potency [8],Potency [9],Potency [10],Potency [11]
Cc1cccc(OCC(O)CNC(C)(C)C)c1C (stereo not drawn),inactive,inactive,inactive,inactive,inactive,inactive,inactive,inactive,inactive,inactive,inactive
Oc1ccccc1,inactive,inactive,inactive,inactive,inactive,inactive,inactive,inactive,inactive,inactive,inactive
CCC(=O)O[C@H]1[C@H](O[C@@H]2[C@@H](C)[C@H](O[C@H]3C[C@@](C)(OC)[C@@H](O)[C@H](C)O3)[C@@H](C)C(=O)O[C@H](CC)[C@@](C)(O)[C@H](O)[C@@H](C)C(=O)[C@H](C)C[C@@]2(C)O)O[C@H](C)C[C@@H]1N(C)C,inactive,inactive,inactive,inactive,inactive,inactive,inactive,inactive,inactive,inactive,inactive
CCCCCC1Nc2cc(C(F)(F)F)c(S(N)(=O)=O)cc2S(=O)(=O)N1 (stereo not drawn),inactive,inactive,inactive,inactive,inactive,inactive,inactive,inactive,inactive,inactive,inactive
Cc1cccc(C)c1NC(=O)c1ccc(N)cc1,inactive,inactive,inactive,inactive,inactive,inactive,inactive,inactive,inactive,inactive,inactive
CCCCC(CC)COC(=O)c1ccccc1C(=O)O (stereo not drawn),inactive,inactive,inactive,inactive,inactive,inactive,inactive,inactive,inactive,inactive,inactive
OC1(c2ccccc2)CCNCC1,inactive,inactive,inactive,inactive,inactive,inactive,inactive,inactive,inactive,inactive,inactive
COC(=O)c1cc(Cl)ccc1OC,inactive,inactive,inactive,inactive,inactive,inactive,inactive,inactive,inactive,inactive,inactive
Brc1ccccc1-c1ccccc1,inactive,inactive,inactive,inactive,inactive,inactive,inactive,inactive,inactive,inactive,inactive
O=C(CCCl)NCCc1ccccc1,inactive,inactive,inactive,inactive,inactive,inactive,inactive,inactive,inactive,inactive,inactive
CC1c2ccccc2CN1NC(=O)c1ccc(Cl)c(S(N)(=O)=O)c1 (stereo not drawn),inactive,inactive,inactive,inactive,inactive,inactive,inactive,inactive,inactive,inactive,inactive
CCCCC(O)/C=C(C)/C=C/C=C/C(=O)N1CCCC1=O (stereo not drawn),inactive,inactive,inactive,inactive,inactive,inactive,inactive,inactive,inactive,inactive,
COc1ccc2c(c1)CCCC2=O,inactive,inactive,inactive,inactive,inactive,inactive,inactive,inactive,inactive,inactive,
CN1N=C(C(N)=O)CCC1=O,inactive,inactive,inactive,inactive,inactive,inactive,inactive,inactive,inactive,inactive,inactive
C[C@@H]1C[C@H]2[C@@H]3CCC4=CC(=O)C=C[C@]4(C)[C@@]3(F)[C@@H](O)C[C@]2(C)[C@@]1(O)C(=O)COC(=O)c1ccncc1,inactive,inactive,inactive,inactive,inactive,inactive,inactive,inactive,inactive,inactive,
Cc1cc(O)c(C)c(C)c1O,inactive,inactive,16.8 µM (active),inactive,inactive,inactive,inactive,inactive,inactive,inactive,inactive
C/C(=N\O)[C@@H](C)NCC(C)(C)CN[C@H](C)/C(C)=N/O,inactive,inactive,inactive,inactive,inactive,inactive,inactive,inactive,inactive,inactive,inactive
CC(=O)N1CCN(c2ccc(O)cc2)CC1,inactive,inactive,inactive,inactive,inactive,inactive,inactive,inactive,inactive,inactive,inactive
C[N+]1(CC2COC(c3ccccc3)(c3ccccc3)O2)CCCCC1 (stereo not drawn),inactive,inactive,inactive,inactive,inactive,inactive,inactive,inactive,inactive,inactive,inactive
Cc1ccc(-c2ccccc2C#N)cc1,inactive,inactive,inactive,inactive,inactive,inactive,inactive,inactive,inactive,inactive,inactive
CC(C)OP(=O)(CP(=O)(OC(C)C)OC(C)C)OC(C)C,inactive,inactive,inactive,inactive,inactive,inactive,inactive,inactive,inactive,inactive,inactive
